Laboratory results taken from PubChem BioAssay AID686978 (National Center for Advancing Translational Sciences (NCATS), 2013).
Hit rate of the full screen: of about 420,000 compounds, about 64,000 (15%) were called active. Inconclusive results (about 27%) are left out. The list is a sample of the results. Unmarked numbers belong to inactive results. Calls follow the shape of the dose curve; as a rule, active = well fitted inhibition curve with a large enough effect; inconclusive = small, poorly fitted or top-dose-only effect; inactive = flat fitted curve, though single readings scatter.

experiment: qHTS for Inhibitors of human tyrosyl-DNA phosphodiesterase 1 (TDP1): qHTS in cells in absence of CPT; conditions: DT40 Tdp1-/- hTDP1 cells, no CPT, ATP luminescence, 48 h; activity change, negative = growth inhibition: at 46.2 µM (top of the series); also: nearly all actives have a fitted effect of over 55% in size
Outline: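 Growth of hTDP1-complemented DT40 Tdp1-knockout cells is measured by ATP luminescence after at least 48 hr compound exposure at 37 °C, with DMSO substituting for the 20 nM CPT used in the parallel screen.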
% is scaled to controls: 0 for no effect and ±100 for the full control effect; potency is read from the fitted curve at half-maximal effect.

| Compound | activity change, negative = growth inhibition [%] | Potency |
| --- | --- | --- |
| CN(C)C(=O)[C@@H]1C[C@@H](Sc2nc3ccccc3[nH]2)CN1Cc1ccc(Cl)cc1 | -22.1 | – |
| CC1=C2C(=O)OC(c3ccoc3)C2(C)CCC1 (stereo not drawn) | -12.7 | – |
| Cc1ccc(N=Nc2c(C)[nH]n(-c3ccccc3)c2=O)cc1 | 1.78 | – |
| CC(C)Cn1c(=O)c2ccccc2n2c(-c3cccc(Cl)c3)nnc12 | – | 25.9 µM (active) |
| CCOC(=O)CNC(=O)CSc1nc2cccnc2n1CC | -5.19 | – |
| C=CCN(N=Nc1cccc([N+](=O)[O-])c1)c1cccc([N+](=O)[O-])c1 | -17.5 | – |
| Cc1ccc(OCC(=O)NC(C)c2ccccc2)c([N+](=O)[O-])n1 (stereo not drawn) | -5.01 | – |
| CS(=O)(=O)N1CCCC(C(=O)N2CCOCC2)C1 (stereo not drawn) | – | inactive |
| CCN1CCN(CC(=O)Nc2sc3c(c2C#N)CCC3)CC1 | 3.94 | – |
| COc1cc(CN2CCC(C(N)=O)CC2)ccc1OCc1ccccc1 | -5.51 | – |
| COc1ccc(OCCCn2c(C)nc3cc(C)c(C)cc32)cc1 | – | 10.3 µM (active) |
| O/N=C(\c1ccc2c(c1)OCCO2)C1CCCCC1 | -17.4 | – |
| COc1cc(CN(C)Cc2nc3cc(C(F)(F)F)ccc3c(=O)[nH]2)ccc1OC(F)F | – | 18.4 µM (active) |
| COc1ccccc1N1CCN(C(=O)CSc2ncnc3c2cnn3-c2ccc(C)c(C)c2)CC1 | – | 23.1 µM (active) |
| C[C@H]1CN([C@@H](C)CO)S(=O)(=O)c2ccc(-c3cccc(F)c3)cc2O[C@@H]1CN(C)C | -15.1 | – |
| CN(C)C(=O)CCc1ccc2c3c([nH]c2c1)[C@]1(C)[C@@H](C(=O)N2CCCCC2)C[C@H](CC(=O)NCCC2=CCCCC2)C(=O)N1CC3 | – | 16.4 µM (active) |
| CNCC(O)CN1CCN(c2ccccc2OC)CC1 (stereo not drawn) | -16 | – |
| Cn1c(-c2ccc(F)cc2)cnc1SCC(=O)NNC(=O)Cc1ccccc1 | -20.8 | – |
| COC(=O)c1ccc(NC(=O)c2cc3c(CO)cnc(C)c3oc2=Nc2cccc(C(N)=O)c2)cc1 | -22.8 | – |
| CCOc1ccc(NC(=O)CN(C)C(=O)CCSc2ccc(F)cc2)cc1OCC | -17.2 | – |
| COC(=O)[C@@]1(Cc2ccc(F)cc2)[C@H]2c3cc(C(=O)N4CCCC4)n(Cc4ccc(OC(F)(F)F)cc4)c3C[C@H]2CN1C(=O)c1ccccc1 | – | 18.4 µM (active) |
| O=c1[nH]c(N2CCOCC2)nc2ccccc12 | -13.4 | – |
| Cc1c(NC(=O)C(C)Oc2cccc(Cl)c2)c(=O)n(-c2ccccc2)n1C (stereo not drawn) | -5.95 | – |

| Compound | activity change, negative = growth inhibition [%] | Potency |
| --- | --- | --- |
| CCc1cc2c(cc3c(=O)n(CC(=O)N4CCN(c5cc(Cl)ccc5C)CC4)nc(CC)n32)s1 | -27.1 | – |
| COc1ccc2c(c1)C(c1cccs1)=NNC(c1cccnc1)=N2 | -18 | – |
| CCN(c1ccccc1)S(=O)(=O)c1ccc(NC(=O)C(C)(C)C)cc1 | -11.1 | – |
| COc1ccc(C(=O)COC(=O)c2nn(C)c(=O)c3ccccc23)c(OC)c1 | 5.24 | – |
| O=C(Nc1cccc(S(=O)(=O)N2CCCCC2)c1)c1cncc(Br)c1 | – | 18.4 µM (active) |
| CC1CCN(C(=S)c2cccc(O)c2)CC1 | -4.71 | – |
| Cc1ccc(-c2noc(CSc3nnnn3-c3ccccc3)n2)cc1 | -4.41 | – |
| CC(=C/c1ccccc1)/C=N/NC(=O)c1cc(C)oc1C | -18.6 | – |
| CC1CC(C)CN(CCC(=O)Nc2ccc3c(c2)CCC3)C1 (stereo not drawn) | -21.9 | – |
| CN(C)S(=O)(=O)N1CCN(c2ccc([N+](=O)[O-])cc2)CC1 | -25.7 | – |
| O=c1[nH]c(CN2CCOCC2)nc2cc(Cl)ccc12 | -17.7 | – |
| CCN(CC)CCC(c1ccc2c(c1)OCO2)c1c(OC)cc(OC)c2c(-c3ccccc3)cc(=O)oc12 (stereo not drawn) | – | 20.6 µM (active) |
| Cc1c(C)n(Cc2ccc(Cl)cc2)c2ccc(C(=O)NCCc3ccc(S(N)(=O)=O)cc3)cc12 | – | 25.9 µM (active) |
| COc1ccc(-c2c(C)nn3c(N4CCC(C(=O)NCCC(C)C)CC4)cc(C)nc23)cc1OC | -14.3 | – |
| Cc1ccc2nsnc2c1S(=O)(=O)N1CCCC1C(=O)O (stereo not drawn) | -2.15 | – |
| CC1(C)CC(=O)CC2(C1)NCC(c1ccccc1Cl)c1c2[nH]c2ccccc12 (stereo not drawn) | – | 16.4 µM (active) |
| COc1cc(/C=C(/NC(=O)c2ccc(Cl)cc2Cl)C(=O)O)cc(OC)c1OC | -3.62 | – |
| O=C1NC(c2ccncc2)Nc2sc3c(c21)CCCC3 (stereo not drawn) | -11.1 | – |
| COc1ccc(C2=NOC3(CC(=O)N(c4ccc(C)cc4)C3=O)C2)cc1 (stereo not drawn) | -19.9 | – |
| O=C(c1cccs1)n1nc(NCc2ccccc2)nc1NCc1ccccc1 | -25.3 | – |
| COCCCNC(=O)Cn1cc(C(=O)C2CC2)c2ccccc21 | -8.41 | – |
| O=C(NCCCN1CCOCC1)c1cc2c(s1)CCC2 | -0.232 | – |
| COc1ccccc1Nc1ncnc2c1oc1ccccc12 | – | 11.6 µM (active) |

| Compound | activity change, negative = growth inhibition [%] | Potency |
| --- | --- | --- |
| O=C(CCn1ccc2cc(S(=O)(=O)N3CCCC3)ccc21)NCc1cccc(Cl)c1 | – | 20.6 µM (active) |
| COC(=O)c1ccccc1NC(=O)C1CCN(C(=O)N2CCOc3ccccc32)CC1 | – | 23.1 µM (active) |
| Cc1ccc(NC(=O)NC2CCCCC2)cc1S(=O)(=O)N1CCOCC1 | -4.9 | – |
| CC(Sc1nc2ccccc2c(=O)n1Cc1ccco1)C(=O)c1ccccc1 (stereo not drawn) | -5.11 | – |
| O=C(CCC(=O)N1CCCC1)Nc1ccc([N+](=O)[O-])cc1 | 2.85 | – |
| O=S(=O)(Nc1ccc(-n2cnnn2)cc1)c1ccc(Cl)cc1 | 0.723 | – |
| O=C1CC(c2ccccc2)C(=O)N1c1cccc(O)c1 (stereo not drawn) | -3.05 | – |
| CC(C)(C)n1nnc(CCc2nnn(C(C)(C)C)n2)n1 | -13.1 | – |
| C/C(=C(\C#N)C(=O)NCCCN1CCOCC1)N(C)C | -3.07 | – |
| CCn1c(O)c(N=NC2=NC(=O)CS2)c2cc(C)ccc21 | -23.4 | – |
| CC(=O)c1cccc(NC(=S)N2CCCC2)c1 | 25.2 | – |
| Cc1ccc(C(C)(C)C)c(OCCCCN2CCCC2)c1 | – | 29.1 µM (active) |
| CCC1=NN(C(=O)Cc2ccc([N+](=O)[O-])cc2)C(O)(c2ccc(Br)cc2)C1 (stereo not drawn) | -5.88 | – |
| Cc1cccc(N=C2NC(=O)CS2)c1C | 3.53 | – |
| O=C(O)c1ccc(/C=N/NC(=O)c2ccc(Br)cc2)cc1 | -10 | – |
| CC1CN(C2CCCCC2)c2nc3c(c(=O)n(C)c(=O)n3C)n2C1 (stereo not drawn) | -26.3 | – |
| COc1ccc(/C=C/C(=O)NC(=S)NN2CCCCC2c2cccnc2)cc1 (stereo not drawn) | -37.1 | – |
| O=C(CSc1nc(C2CC2)nc2ccccc12)Nc1ccc2c(c1)OCCO2 | – | 20.6 µM (active) |
| CCN(CC)c1ccc2c(Nc3ccccc3)c(C=O)c(=O)oc2c1 | -1.93 | – |
| COc1ccc(NC(=O)C2(C)Cc3c(-c4ccc(C(N)=O)cc4)ccnc3O2)cc1 (stereo not drawn) | -13.6 | – |
| COC(=O)C1=NN(c2ccccc2)C2C(=O)N(c3ccccc3OC)C(=O)C12 (stereo not drawn) | 0.0774 | – |
| CN(CCc1ccccn1)C(=O)c1ccc(OC2CCN(CCc3ccccc3)CC2)cc1 | -27 | – |
